This passage reports growth inhibition results from PubChem BioAssay (NCI).

Assay [1] in a line: NCI Yeast Anticancer Drug Screen. Data for the rad50 strain (AID 155).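 Further: 0% = growth of vehicle-only cultures of the same strain.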 The settings on record: S. cerevisiae rad50 strain growth inhibition; at 50.0 µM; hits give high values. In a few lines:
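Growth of the mutant yeast was measured after compound exposure and referenced to vehicle-treated cultures.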

Assay [2] is described as follows: NCI Yeast Anticancer Drug Screen. Data for the mec2-1 strain (AID 157). Particulars: S. cerevisiae mec2-1 strain, at 50.0 µM, hits give high values. The procedure, abridged:
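Each compound was tested on mec2-1 yeast, a strain altered in DNA damage repair or cell cycle control. Growth inhibition is reported relative to vehicle.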

Assay [3] can be described thus: NCI Yeast Anticancer Drug Screen. Data for the sgs1 mgt1 strain (AID 161).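 Further: 0% = growth of cultures given vehicle only.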 Particulars: S. cerevisiae sgs1 mgt1 strain, at 50.0 µM, hits give high values. The procedure, abridged:
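Inhibition of yeast growth, normalised to vehicle-treated controls, is reported for a strain bearing genetic alterations in DNA damage repair.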

Assay [4] is described as follows: NCI Yeast Anticancer Drug Screen. Data for the cln2 rad14 strain (AID 165).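 Further: 0% = growth equal to vehicle treated cultures.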 Particulars: S. cerevisiae cln2 rad14 strain, at 50.0 µM, hits give high values. The procedure, abridged: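 Test compounds were added to cln2 rad14 yeast cultures; inhibition of growth was then determined by comparison with vehicle treatment.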
Assay [5] in a line: NCI Yeast Anticancer Drug Screen. Data for the bub3 strain (AID 167). Particulars: S. cerevisiae bub3 mutant strain, at 50.0 µM, hits give high values. In a few lines:
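Whole-cell yeast assay. The mutant strain was incubated with compounds, and growth inhibition was determined by comparison with vehicle-treated cells.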

The nature of assay [6]: NCI Yeast Anticancer Drug Screen. Data for the mlh1 rad18 strain (AID 175). Particulars: S. cerevisiae mlh1 rad18 strain growth inhibition; at 50.0 µM; hits give high values. The procedure, abridged: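 Inhibition values reflect reduced growth of mutant yeast versus vehicle-treated controls following compound exposure; the mutations affect DNA damage repair.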

Molecules are shown by their SMILES. This is part of a sample that, as a whole, favours compounds with a hit. Of some 79,000 tested, about 15% had one in any assay. A number with no mark means an inactive call. The source made the active and inactive calls. No stated cut-off is given here; in the data, active means growth inhibition above about 70%; inactive means the rest.

As to `COC1OC(COC(=O)c2ccccc2)C(OC(=O)c2ccccc2)C1NC(C)=O` (stereo not drawn), the growth inhibition in assay [1] was 14.1%; in assay [2], 18.7%; in assay [3], 12.7%; in assay [4], 62.1%; in assay [5], 39.1%; in assay [6], 28.4%.
Turning to `CCCNC(=O)Nc1ccc(OC)cc1Cl`, the growth inhibition in assay [1] was -12.1%; in assay [2] it was -9.45%; in assay [3], -1.65%; in assay [4], -59.3%; in assay [5], -6.3%; in assay [6], -15.6%.
With `O=C(COc1cc(Cl)c(Cl)cc1Cl)Oc1ccccc1`, the growth inhibition is -0.3% in assay [1]; 4.95% in assay [2]; 7.65% in assay [3]; -8.85% in assay [4]; 8.5% in assay [5]; 3.6% in assay [6].
Consider `Cc1cc2nc(Cl)n(C3OC(CO)C(O)C3O)c2cc1C` (stereo not drawn), for which the growth inhibition is 16.6% in assay [1]; -7.15% in assay [2]; 0.15% in assay [3]; 4.8% in assay [4]; -1% in assay [5]; 12.8% in assay [6].
For the compound `c1ccc(C2=NOC3C4CCC(C4)C23)cc1` (stereo not drawn), the growth inhibition in assay [1] is -37.6%; in assay [2], -20.4%; in assay [3], -28.4%; in assay [4], -21%; in assay [5] it was -8.85%; in assay [6] it was -20.1%.
As to `Cn1ncc2c(=O)[nH]c(NCCO)nc21`, the growth inhibition in assay [1] is 3.3%; in assay [2], 1.25%; in assay [3], 0.9%; in assay [4] it was -16.9%; in assay [5], 8.7%; in assay [6], 0.4%.
Regarding `CCCCN(CCCC)C(=O)OCC`, the growth inhibition in assay [1] is 30.2%; in assay [2] it was 8.3%; in assay [3] it was 6.35%; in assay [4] it was 12.4%; in assay [5], 19.2%; in assay [6], 14.5%.
Regarding `CCCCCc1c(C)[nH]n(C(N)=NCCSCc2nc[nH]c2C)c1=O`, the growth inhibition in assay [1] is 31.5%; in assay [2] it was -0.8%; in assay [3] it was 35%; in assay [4] it was 22.4%; in assay [5], -22.5%; in assay [6], 25.2%.
Turning to `CC(=O)Nc1ccc(S(=O)(=O)NCCC(=O)O)cc1`, the growth inhibition in assay [1] is -9.7%; in assay [2] it was -16.6%; in assay [3], 2.45%; in assay [4] it was 4.3%; in assay [5], 4.45%; in assay [6] it was 21.8%.
As to `Cc1cc2c(=O)c3ccccc3[nH]c2c(C(N)=O)c1C`, the growth inhibition was 39.5% in assay [1]; 7.8% in assay [2]; 1.75% in assay [3]; -6.9% in assay [4]; -10.5% in assay [5]; 15.3% in assay [6].
For `FC(F)(F)C[P+](c1ccccc1)(c1ccccc1)c1ccccc1`, the growth inhibition was 40.9% in assay [1]; 13.1% in assay [2]; 15.3% in assay [3]; 16.9% in assay [4]; 11.5% in assay [5]; 26% in assay [6].
As to `O=C1CCC(N2C(=O)C3C4CCC(CC4)C3C2=O)C(=O)N1` (stereo not drawn), the growth inhibition is 2.75% in assay [1]; -12.9% in assay [2]; -14.9% in assay [3]; -1.65% in assay [4]; -2.65% in assay [5]; -16.2% in assay [6].
Take `O=C1CSC(c2c[nH]c3ccccc23)N1c1cccc([N+](=O)[O-])c1` (stereo not drawn): the growth inhibition was -61.2% in assay [1]; -39.5% in assay [2]; -59.9% in assay [3]; -0.7% in assay [4]; -59% in assay [5]; -39% in assay [6].
Take `CC(=O)Nc1ccc([N+](=O)[O-])cc1[N+](=O)[O-]`: the growth inhibition in assay [1] was 3.35%; in assay [2] it was -10.9%; in assay [3] it was -4.05%; in assay [4], -37.9%; in assay [5], -15.6%; in assay [6], 3.95%.
Turning to `O=C(Nc1ccccc1C(=O)N/N=C/c1ccccc1Cl)c1ccccc1Cl`, the growth inhibition is -36.5% in assay [1]; -14.1% in assay [2]; 5.1% in assay [3]; -25.9% in assay [4]; 0.25% in assay [5]; 4.1% in assay [6].
As for `Cc1ccccc1NC(=O)/C=C\C(=O)O`, the growth inhibition in assay [1] is 8.9%; in assay [2], -10.3%; in assay [3], -0.7%; in assay [4] it was 10.1%; in assay [5], -14.4%; in assay [6] it was 10.2%.
On to `O=C(O)c1ccc(-c2ccc(O)cc2)cc1`, for which the growth inhibition was 10.8% in assay [1]; 5.85% in assay [2]; 2% in assay [3]; -34% in assay [4]; -6.7% in assay [5]; 9.4% in assay [6].
As to `C/C(=N/NC(=S)N1CCCCCC1)c1ccccc1O`, the growth inhibition was -63.5% in assay [1]; -40.4% in assay [2]; 5.6% in assay [3]; 45.4% in assay [4]; -12.8% in assay [5]; 34.8% in assay [6].
As to `COc1cc(C(=O)O)c(Cc2ccccc2)c(OC)c1O`, the growth inhibition in assay [1] was 9.8%; in assay [2], 5.95%; in assay [3], 1.05%; in assay [4] it was 5.6%; in assay [5], 9.05%; in assay [6] it was -3.2%.
Turning to `Cc1cc2nc(C(C)C(=O)c3ccc(Cl)cc3)c(=O)[nH]c2cc1C` (stereo not drawn), the growth inhibition in assay [1] was -12.1%; in assay [2] it was -12.7%; in assay [3] it was -0.9%; in assay [4], 0.5%; in assay [5], -24.4%; in assay [6], -3.9%.
`COc1cc2c3cc1Oc1c(O)c(OC)cc4c1C(Cc1ccc(O)c(c1)Oc1ccc(cc1)CC3N(C)CC2)N(C)CC4` (stereo not drawn): the growth inhibition in assay [1] was -22.1%; in assay [2], -47.2%; in assay [3] it was -33.6%; in assay [4] it was -5.4%; in assay [5], -24.5%; in assay [6] it was -13%.
As to `Cc1cc(C)c2ccc(NN=O)nc2n1`, the growth inhibition is 11.4% in assay [1]; 9.75% in assay [2]; 18.9% in assay [3]; 19.1% in assay [4]; 13.2% in assay [5]; 25.7% in assay [6].
As to `Oc1ccccc1C=Nc1ccc(I)cc1.Oc1ccccc1C=Nc1ccc(I)cc1.[Co]`, the growth inhibition in assay [1] was 15.8%; in assay [2] it was 23.1%; in assay [3], 18.6%; in assay [4], 9.45%; in assay [5], 17.6%; in assay [6] it was 36.8%.
On to `CC(C)(O)CC(C)(c1ccccc1)c1ccccc1`, for which the growth inhibition in assay [1] is -9.95%; in assay [2], 0.75%; in assay [3], -1.25%; in assay [4] it was -39%; in assay [5], -13.1%; in assay [6], -15.2%.
Turning to `O=C1CSC(c2ccccn2)N1CCN1C(=O)CSC1c1ccccn1` (stereo not drawn), the growth inhibition in assay [1] is 7.4%; in assay [2], -0.85%; in assay [3], -15.9%; in assay [4] it was -4.35%; in assay [5] it was -8.05%; in assay [6], 6.65%.
As for `CCCC(C(=O)O)(c1ccccc1)c1ccccc1`, the growth inhibition in assay [1] is 11.3%; in assay [2] it was 0.55%; in assay [3] it was 5.45%; in assay [4], -24.9%; in assay [5] it was 7.5%; in assay [6] it was 1.8%.
With `COc1ccccc1OCc1nnc(SCC(=O)O)n1-c1ccccc1`, the growth inhibition in assay [1] was 3.75%; in assay [2], 3.4%; in assay [3], 2.45%; in assay [4], 11.6%; in assay [5], 8.4%; in assay [6] it was 27.9%.
Turning to `CCC(/C=C/C(C)C1CCC2C3CC=C4CC(OC(=O)Nc5ccccc5)CCC4(C)C3CCC12C)C(C)C` (stereo not drawn), the growth inhibition in assay [1] was -6.65%; in assay [2], 2.1%; in assay [3], -4.9%; in assay [4], 77.2% (active); in assay [5] it was 5.55%; in assay [6], 57.5%.
For `CCN(CC)CCN(C)c1ccccc1`, the growth inhibition in assay [1] is 9.85%; in assay [2], 4.35%; in assay [3] it was -2.05%; in assay [4] it was -1.05%; in assay [5], -0.1%; in assay [6], 0.3%.
As for `CCOc1ccc(/C=C/c2ccc3ccccc3[n+]2C)cc1OCC`, the growth inhibition in assay [1] is 16.1%; in assay [2], 9%; in assay [3], -5.3%; in assay [4] it was -14%; in assay [5] it was -1.35%; in assay [6], 19.7%.
For `COC(=O)CC1(C(=O)OC)Oc2ccc(Br)cc2C(=O)N1c1cccc(Cl)c1Cl` (stereo not drawn), the growth inhibition was 52.4% in assay [1]; 13.8% in assay [2]; 46.5% in assay [3]; 40.6% in assay [4]; 52.9% in assay [5]; 54.1% in assay [6].
Regarding `Cc1cc(O)c([N+](=O)[O-])cc1C`, the growth inhibition in assay [1] was -8.05%; in assay [2] it was -1.85%; in assay [3] it was -15.2%; in assay [4] it was -1.75%; in assay [5] it was 3.75%; in assay [6], -3.55%.
`Cc1cc([N+](=O)[O-])cc(C)c1N`: the growth inhibition in assay [1] was 1.6%; in assay [2], -11%; in assay [3], 3.3%; in assay [4], -15%; in assay [5], -4.5%; in assay [6], 7.15%.
As for `C=C(c1nc2ccc(Cl)cc2[nH]c1=O)C(O)c1ccc(C(O)C(=O)c2nc3ccc(Cl)cc3[nH]c2=O)cc1` (stereo not drawn), the growth inhibition in assay [1] is 5.85%; in assay [2], 4.55%; in assay [3] it was -15.6%; in assay [4], -68.8%; in assay [5] it was -1.4%; in assay [6], 9.05%.
In the case of `CSc1nnc(N(C(C)C)C(C)C)c2nc[nH]c12`, the growth inhibition in assay [1] is 9.65%; in assay [2], 11.8%; in assay [3], 16.1%; in assay [4], 47.5%; in assay [5] it was 14.7%; in assay [6], 4.2%.
Regarding `CCCCCCCCOCCS(=O)(=O)O`, the growth inhibition in assay [1] is 13.4%; in assay [2] it was -18.6%; in assay [3] it was -0.15%; in assay [4] it was -22.6%; in assay [5] it was -10.8%; in assay [6], 35.8%.
On to `Cc1cc(=O)n2c(cc3cccccc32)n1`, for which the growth inhibition was 14.6% in assay [1]; -1.3% in assay [2]; -13.4% in assay [3]; -23.4% in assay [4]; -23.4% in assay [5]; 4.65% in assay [6].
`CNC(=O)OCc1c(COC(=O)NC)c(C)n(-c2ccc(OC)cc2)c1C`: the growth inhibition in assay [1] was 20.9%; in assay [2], 3.55%; in assay [3], 42.1%; in assay [4], 15.8%; in assay [5] it was 31.3%; in assay [6], 42.8%.
